Experimental data reported in the supplement of paper PMC13094657.
± gives the standard deviation of the averaged measurements.

Experiments:
MDA-MB-231 [1] = assay: cell viability relative to vehicle unstimulated control (fraction); higher = more viable cells; conditions: pre-treatment time: 18 h then 24 h IFNg/TNF
MDA-MB-231 [2] = assay: kynurenine production, fold change vs DMSO IFNg/TNF control; higher = more kynurenine produced (less inhibition); conditions: pre-treatment time: 18 h then 24 h IFNg/TNF
Method in brief: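 MDA-MB-231 cells were seeded in 96-well plates at 7 × 10^4/well and, 24 h later, pre-treated for 18 h with each natural product in 0.1% DMSO. They were then stimulated for 24 h at 37°C with IFNγ (1 U/ml) and TNF (6.25 ng/ml). Supernatants were treated with trichloroacetic acid and p-dimethylaminobenzaldehyde and read at 492 nm against 0–100 μM standards. Kynurenine production is expressed as fold change over cytokine-stimulated vehicle wells on the same plate and, in the first screening round, averaged across duplicate plates.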
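Throughout, for cell viability relative to vehicle unstimulated control: viability of the cells left after supernatant collection, read with Deep Blue dye added for 4 h, as absorbance at 570 nm minus 600 nm.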

| SMILES | cell viability (MDA-MB-231 [1]) | kynurenine production (MDA-MB-231 [2]) |
| --- | --- | --- |
| CC1=C[C@H]2[C@@H](CC1)[C@H](C)CC[C@H]2[C@@H](C)C(=O)O [Dihydroartemisinic acid] (compound dose: 10 uM) | 1.107 ± 0.0025 | 0.998 ± 0.035 |
| C[C@H](CC[C@@H](O[C@@H]1O[C@H](CO)[C@@H](O)[C@H](O)[C@H]1O)C(C)(C)O)[C@H]1CC[C@@]2(C)[C@@H]3CC=C4[C@@H](CC[C@H](O)C4(C)C)[C@]3(C)[C@H](O)C[C@]12C [Mogroside I A1] (compound dose: 10 uM) | 0.881 ± 0.068 | 0.921 ± 0.21 |
| C[C@H]1[C@H](C)CC[C@]2(CO)CC[C@]3(C)C(=CC[C@@H]4[C@@]5(C)CC[C@H](O)C(C)(C)[C@@H]5CC[C@]43C)[C@H]12 [Uvaol] (compound dose: 10 uM) | 1.03 ± 0.14 | 0.98 ± 0.3 |
| O=c1cc(-c2ccc(O)cc2)oc2cc(O)cc(O)c12 [Apigenin] (compound dose: 10 uM) | 0.96 ± 0.053 | 0.806 ± 0.026 |
| C/C=C(\C)C(=O)O[C@H]1[C@H](O)[C@]2(COC(C)=O)[C@@H](O)C[C@]3(C)C(=CC[C@@H]4[C@@]5(C)CC[C@H](O[C@@H]6O[C@H](C(=O)O)[C@@H](O)[C@H](O)[C@H]6O)[C@@](C)(CO)[C@@H]5CC[C@]43C)[C@@H]2CC1(C)C [Gymnemic acid I] (compound dose: 10 uM) | 1.1 ± 0.017 | 1.43 ± 0.11 |
| O=C1C[C@@H](c2ccc(O)cc2)Oc2cc(O)cc(O)c21 [Naringenin] (compound dose: 10 uM) | 0.921 ± 0.013 | 0.772 ± 0.011 |
| C/C=C(\C)C(=O)O[C@H]1[C@H](O)[C@]2(COC(C)=O)[C@H](O)C[C@]3(C)C(=CC[C@@H]4[C@@]5(C)CC[C@H](O[C@@H]6O[C@H](C(=O)O)[C@@H](O[C@@H]7O[C@H](CO)[C@@H](O)[C@H](O)[C@H]7O)[C@H](O)[C@H]6O[C@@H]6O[C@H](CO)[C@@H](O)[C@H](O)[C@H]6O)[C@](C)(CO)[C@@H]5CC[C@]43C)[C@@H]2CC1(C)C [Isoescin IA] (compound dose: 10 uM) | 1.001 ± 0.0061 | 0.779 ± 0.12 |
| C=C(C)[C@@H]1CC=C(C)CC1 [(-)-Limonene] (compound dose: 10 uM) | 1.1 ± 0.035 | 0.935 ± 0.21 |
| C=C(C)C1CC=C(C)[C@@H](O)C1 (stereo not given in full) [Carveol] (compound dose: 10 uM) | 1.07 ± 0.081 | 0.801 ± 0.38 |
| C[C@H]1COC2=C1C(=O)C(=O)c1c2ccc2c1CCCC2(C)C [Cryptotanshinone] (compound dose: 10 uM) | 0.885 ± 0.048 | 0.3818 ± 0.0038 |
| C[C@H]1[C@H](C)CC[C@]2(C(=O)O[C@@H]3O[C@H](CO[C@@H]4O[C@H](CO)[C@@H](O[C@@H]5O[C@@H](C)[C@H](O)[C@@H](O)[C@H]5O)[C@H](O)[C@H]4O)[C@@H](O)[C@H](O)[C@H]3O)CC[C@]3(C)C(=CC[C@@H]4[C@@]5(C)C[C@@H](O)[C@H](O)[C@@](C)(CO)[C@@H]5[C@H](O)C[C@]43C)[C@H]12 [Madecassoside] (compound dose: 10 uM) | 1.03 ± 0.042 | 0.817 ± 0.099 |
| COC(=O)C1=CO[C@@H](O[C@@H]2O[C@H](CO)[C@@H](O)[C@H](O)[C@H]2O)[C@@H]2C(CO)=CC[C@H]12 [Geniposide] (compound dose: 10 uM) | 0.947 ± 0.031 | 0.939 ± 0.023 |
| CC(C)=CCC[C@](C)(O[C@@H]1O[C@H](CO)[C@@H](O)[C@H](O)[C@H]1O)[C@H]1CC[C@]2(C)[C@@H]1[C@H](O)C[C@@H]1[C@@]3(C)CC[C@H](O)C(C)(C)[C@@H]3[C@@H](O[C@@H]3O[C@H](CO)[C@@H](O)[C@H](O)[C@H]3O[C@@H]3OC[C@@H](O)[C@H](O)[C@H]3O)C[C@]12C [Notoginsenoside R1] (compound dose: 10 uM) | 0.909 ± 0.066 | 1 ± 0.038 |
| CC1(C)CC[C@]2(C(=O)O)[C@H](O)C[C@]3(C)C(=CC[C@@H]4[C@@]5(C)CC[C@H](O)[C@@](C)(C=O)[C@@H]5CC[C@]43C)[C@@H]2C1 [Quillaic acid] (compound dose: 10 uM) | 1.01 ± 0.015 | 1.11 ± 0.018 |
| CCCCC/C=C/C=C/C(=O)O[C@H]1C(C)=C[C@]23C(=O)[C@@H](C=C(CO)[C@@H](O)[C@]12O)[C@H]1[C@@H](C[C@H]3C)C1(C)C [3-O-(2'E,4'EDecadienoyl)ingenol] (compound dose: 10 uM) | 0.9682 ± 0.0024 | 0.812 ± 0.086 |
| C=C(C)[C@@H]1CC[C@]2(C(=O)O)CC[C@]3(C)[C@H](CC[C@@H]4[C@@]5(C)CC[C@H](O)C(C)(C)[C@@H]5CC[C@]43C)[C@@H]12 [Betulinic acid] (compound dose: 10 uM) | 0.993 ± 0.044 | 0.949 ± 0.051 |
| O[C@H]1[C@H]2c3cc4c(cc3CN3CC[C@H](C[C@@H]1O)[C@H]23)OCO4 [Dihydrolycorine] (compound dose: 10 uM) | 0.961 ± 0.041 | 0.723 ± 0.022 |
| C[C@H]1O[C@@H](Oc2ccc(COC(=O)CC(O)(CC(=O)OCc3ccc(O[C@@H]4O[C@H](CO)[C@@H](O)[C@H](O)[C@H]4O)cc3)C(=O)Oc3ccc(O[C@H]4O[C@H](CO)[C@@H](O)[C@H](O)[C@H]4O)cc3)cc2)[C@H](O)[C@@H](O)[C@@H]1O (stereo not given in full) [Parishin] (compound dose: 10 uM) | 0.985 ± 0.054 | 0.792 ± 0.13 |
| CC(=O)OC(CC(C)C1=C2C[C@H](O)C3[C@@]4(C)CCC(=O)C(C)(C)C4CC[C@]3(C)[C@@]2(C)CC1)C1OC1(C)C (stereo not given in full) [Alisol B 23-acetate] (compound dose: 10 uM) | 1.05 ± 0.034 | 1.27 ± 0.24 |
| C/C1=C\[C@H]2C(=O)[C@@H](C)C[C@]2(O)C(=O)/C(C)=C/[C@@H]2[C@H](CC1)C2(C)C [jolkinol C] (compound dose: 10 uM) | 1.07 ± 0.041 | 0.868 ± 0.087 |
